Sampled rows, rich in hits. Any-hit rate of the full collection: about 4.3%.
DRD3 agonist: D3 dopamine receptor (human) agonism; max activation, %; 0.58% of 410,000 active; P35462; D3R DiscoveRx beta-arrestin cells, luminescence, 90 min; AID 652048; in the data active = max activation above about 30%
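Agonist mode: compounds and dopamine controls were applied to plated cells for 90 min at 37 degrees C after an overnight attachment at 1500 cells/well. Luminescent read-out followed 30 - 60 minutes at room temperature with DiscoveRx detection reagent.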
GLP-1R agonist: GLP-1 receptor (human) agonism | P43220 | HEK293 GLP-1R CRE-luciferase, luminescence, 4-6 h; cells express a hypersensitive GLP-1R form | Potency, µM (top dose mostly 45.6 µM), most hits filed as activators | 0.007% of 380,000 active
Target sequence (P43220 whole entry, looked up): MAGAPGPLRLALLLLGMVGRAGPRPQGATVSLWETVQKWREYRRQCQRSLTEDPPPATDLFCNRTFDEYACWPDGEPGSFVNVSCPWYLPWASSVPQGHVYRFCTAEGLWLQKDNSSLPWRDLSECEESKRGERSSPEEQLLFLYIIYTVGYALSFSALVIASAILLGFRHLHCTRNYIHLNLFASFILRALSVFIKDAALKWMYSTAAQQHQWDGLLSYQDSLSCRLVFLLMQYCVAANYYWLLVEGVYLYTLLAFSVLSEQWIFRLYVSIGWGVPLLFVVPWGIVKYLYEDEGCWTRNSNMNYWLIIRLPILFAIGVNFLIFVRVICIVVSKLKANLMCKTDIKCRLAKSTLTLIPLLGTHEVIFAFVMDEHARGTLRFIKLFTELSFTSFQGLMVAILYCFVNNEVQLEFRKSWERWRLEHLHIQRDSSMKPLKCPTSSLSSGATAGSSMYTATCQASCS
D3 antag: blocks the human D3 dopamine receptor; P35462; D3R cells, DiscoveRx beta-arrestin luminescence, antagonist mode; hits give low values; max response, negative = inhibition, %; 2.5% of 360,000 active; AID 652054; in the data active = max response below about -50%; inconclusive = no clear call, values can overlap the other calls
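Cells plated overnight at 1500 cells/well, then exposed to library compounds with dopamine controls for 90 minutes at 37 degrees C. DiscoveRx reagent added for 30–60 minutes at room temperature; luminescence read, quantitative HTS format.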
GLP1R inv ag: inverse agonists of human GLP-1 receptor; AID 624417; Potency, µM (series often up to 38.3 µM), usual class: inhibitors; 1.6% of 410,000 active; HEK293 GLP-1R CRE-luciferase, luminescence, 24 h; GLP-1R form is constitutively active; P43220; note: nearly all actives have a fitted effect of over 55% in size
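Assay principle: reduced luminescence from a cAMP-responsive reporter in HEK293 cells co-expressing a constitutively active GLP-1R. Conditions: 24 hr compound incubation, 37 deg C, 5% CO2.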
A number is an active result; n = inactive; u = inconclusive; x = not tested or not shown; [ ] = another dose, or the depositor's remark. Unless noted, calls come from the whole dose curve; as a rule, active = well fitted curve in the direction sought with a large enough effect; inconclusive = small, poorly fitted or top-dose-only effect, or another doubt; inactive = no such curve, though single readings can be large; an effect the other way counts as inactive or inconclusive.

SMILES	DRD3 agonist	GLP-1R agonist	D3 antag	GLP1R inv ag
O=S(=O)(c1ccc(OCC2CO2)cc1)c1ccc(OCC2CO2)cc1 (stereo not given)	n	n	u	10µM
FC(F)(F)c1cccc(N2CCN(Cc3ccoc3)CC2)c1	n	n	-96.2	u
Nc1nonc1N/N=C/c1c(O)ccc2ccccc12	n	n	n	u
Cc1nn(-c2ccccc2)c2c1N(CCCC(=O)NCc1ccc(OC(C)C)cc1)C(=O)CS2	n	x	x	u
CCOc1ccc(OCC)c(NC(=O)CCCN2C(=S)NC(C)(C)CC2C)c1 (stereo not given)	n	n	-56	n
CCN1CCN(CC(=O)N2N=CCC2c2ccccc2)CC1 (stereo not given)	n	n	-51	n
CC(C)OC(=O)c1c(NC(=O)C2c3ccccc3Oc3ccccc32)sc2c1CCCC2	n	x	x	n
Cc1nc2ccc(NC(=O)c3ccc4ccccc4n3)cc2s1	n	n	n	n
Cc1ccc(OCCN2C(=O)C(=O)c3cc(C)ccc32)cc1	n	n	u	n
O=C(NCCc1ccccc1)C1Cc2c(-c3ccccc3)ccnc2O1 (stereo not given)	n	n	-67.5	u
CCC(=O)NC(c1ccc(Cl)cc1Cl)c1ccc2cccnc2c1O (stereo not given)	n	n	n	u
Cc1cccc(N2CCN(Cc3ccoc3)CC2)c1C	n	n	-87.5	n
COc1cccc(CN(Cc2ccco2)C(c2ccc(F)cc2)c2nnnn2C(C)(C)C)c1 (stereo not given)	n	n	u	10µM
COc1ccc(N2C(=O)c3ccccc3NC2c2ccccc2O)cc1 (stereo not given)	n	n	n	u
CN(C)CC/C=C1/c2ccccc2CSc2ccccc21	n	x	x	x
Nc1nnnn1/N=C/C(Br)=C/c1ccccc1	n	n	-100	u
Oc1c(CN2CCCCC2)cc(Br)c2cccnc12	n	n	-74	2.5µM
CN(C1CCCCC1)S(=O)(=O)c1ccc(NC(=O)c2ccc(Br)o2)cc1	n	n	u	7.1µM
COc1ccc(CN(CCC(c2ccc3c(c2)OCO3)c2ccccc2OC)C(C)=O)cc1 (stereo not given)	n	x	x	u
O=C(Nc1ccccc1C(=O)NCCCN1CCOCC1)c1ccc(Cl)cc1	n	n	-54.0	n
O=[N+]([O-])c1ccccc1-c1ccc(CN2CCN(c3ccccc3)CC2)o1	n	n	-58	u
O=C(COc1ccc(Br)cc1)Nc1ccc(C(=O)OC2CCCCC2)cc1	n	x	x	n
Cc1cc(C(=O)COC(=O)C2=NNC(=O)CC2)c(C)n1-c1cccc(C(F)(F)F)c1	41	n	n	n
CC(C)n1cc(/C=N/Nc2ccc(C(=O)O)cc2)c2ccccc21	n	n	n	n
CCOc1cc(N2CCOCC2)c(OCC)cc1NC(=O)CC12CC3CC(CC(C3)C1)C2	n	n	n	1µM
SMILES	DRD3 agonist	GLP-1R agonist	D3 antag	GLP1R inv ag
O=C(Cc1ccc(F)cc1)N1CCC(CC2CC(c3cccc(Br)c3)=NO2)(C(=O)NCC2CCCCC2)CC1 (stereo not given)	n	n	-51	u
COc1ccc(NC(=O)C2Cc3c(-c4cccc(C(C)=O)c4)ccnc3O2)cc1OC (stereo not given)	n	n	n	n
Cc1ccc(S(=O)(=O)c2cn(CC(=O)Nc3ccc4c(c3)OCO4)c3ccccc3c2=O)cc1	n	n	x	n
O=C1c2ccccc2C2(c3ccccc3)NCCCN12 (stereo not given)	n	n	n	n
CCOc1cc(C(=O)NN=C2CCCC2)cc(OCC)c1OCC	n	n	-50.8	n
CCC(=O)N(CCC1(C(C)C)CCOC(C)(C)C1)C(C)c1cccs1 (stereo not given)	n	n	n	u
Cn1nnnc1SCC(=O)c1cccs1	n	n	n	n
O=C(NCC(c1ccco1)N1CCN(c2ccccc2F)CC1)c1ccco1 (stereo not given)	39	n	n	u
COc1ccccc1CNC(=O)CSc1nc(=O)[nH]c2c1CCC2	n	x	x	n
O=C(NC1CC(=O)N(c2ccc(Cl)cc2)C1)c1cccs1 (stereo not given)	n	x	x	n
COc1ccc(-c2cc(OC(=O)c3ccccc3Cl)c3c(C)oc(C)c3c(=O)c2)cc1OC	n	x	x	n
Cc1cccc(Cn2c(SCc3ccc(C(=O)NCc4ccccc4F)cc3)nc3ccncc32)c1	n	x	x	u
O=C(CN1CCOCC1)Nc1nc2ccc([N+](=O)[O-])cc2s1	n	n	-85.4	n
CC(CNC(=O)c1csc2c1CCCCC2)c1ccccc1 (stereo not given)	n	x	x	u
O=C(O)/C=C/C(=O)c1ccc2c(c1)CCc1ccccc1-2	n	n	-139.4	u
Cc1ccc(S(=O)(=O)NC(=O)c2ccc(Br)o2)cc1	54	n	n	n
Cc1ccc(CNC(=O)c2cccn2-c2nnc(N3CCCCC3)s2)cc1	n	x	x	n
Cc1ccccc1-n1nc(C)c2cc(C(=O)NCc3cccnc3)sc21	n	n	-60	n
O=C(c1cccn1-c1nnc(N2CCCC2)s1)N1CCN(c2ccc(Cl)cc2)CC1	n	x	x	n
N#CC(C#N)=C1C=CC=CN1/C(=C\c1ccccc1Cl)C(=O)c1ccccc1	n	n	-103.8	u
COc1ccc(NC(=O)Cc2c(C(=O)O)[nH]c3ccccc23)cc1OC	n	x	x	n
COc1cc(NC(=O)c2csc(N)n2)cc(C(=O)Nc2cccc(C(F)(F)F)c2)c1	n	n	n	4µM
COc1ccc(CNc2oc(COc3ccccc3)nc2C#N)cc1	n	n	n	10µM
CCN1C(=O)c2ccccc2Sc2ccc(NC(=O)Nc3ccc(Br)c(C)c3)cc21	n	x	x	n
CCc1ccccc1N(CC(=O)NC1CCCCC1)C(=O)CCCC(=O)Nc1ccccn1	n	n	n	n
SMILES	DRD3 agonist	GLP-1R agonist	D3 antag	GLP1R inv ag
COc1cccc(NC(=O)c2nc(S(C)(=O)=O)ncc2Cl)c1	n	n	-109	u
O=C(NCC(c1ccco1)N1CCN(c2ccc(F)cc2)CC1)OCc1ccccc1 (stereo not given)	n	n	u	3.5µM
COCCn1c(SCC(=O)Nc2ccc(C(F)(F)F)cc2)nc2c([nH]c3ccccc32)c1=O	n	n	x	n
COc1ccc(NC(=O)C(c2ccc(Cl)cc2)C(C)C)cn1 (stereo not given)	n	n	n	7.9µM
CN(CC(=O)Nc1ccccc1Cl)C(=O)COC(=O)c1ccc([N+](=O)[O-])s1	n	n	n	n
Cc1cccc(C)c1NC(=O)c1ccc(-c2ccc(Cl)cc2Cl)o1	n	n	n	1.6µM
COc1ccccc1-c1cc(C(=O)NC(C)c2ccccc2)no1 (stereo not given)	n	n	-58.0	n
CC(NC(=S)NCCc1ccccc1)C(c1cccs1)N1CCN(Cc2ccccc2)CC1 (stereo not given)	n	n	-79	u
S=c1[nH]nc(-c2ccco2)n1/N=C/C=C/c1ccccc1	n	n	-64	n
CCN(c1cccc(C)c1)S(=O)(=O)c1ccc(-c2cc(C)no2)s1	n	n	n	u
Cc1ccc(-c2csc(=Nc3ccccc3)n2Cc2ccc3c(c2)OCO3)cc1	n	x	x	n
